DRV1 agonist = agonists of human resolvin D1 receptor DRV1 (GPR32). 48,000 compounds, 2.5% hits. CHO-K1 GPR32 beta-arrestin PathHunter luminescence, 90 min; zero percent set by DMSO-only wells. O75388. AID 1346428. activation, % at 76.9 µM;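 active = activation of at least 60% and not above a set upper limit, about 1 call in 100 departs from these limits; inconclusive = activation of 40% to 60%, or above that upper limit; inactive = activation under 40%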
Target sequence (O75388 whole entry, looked up): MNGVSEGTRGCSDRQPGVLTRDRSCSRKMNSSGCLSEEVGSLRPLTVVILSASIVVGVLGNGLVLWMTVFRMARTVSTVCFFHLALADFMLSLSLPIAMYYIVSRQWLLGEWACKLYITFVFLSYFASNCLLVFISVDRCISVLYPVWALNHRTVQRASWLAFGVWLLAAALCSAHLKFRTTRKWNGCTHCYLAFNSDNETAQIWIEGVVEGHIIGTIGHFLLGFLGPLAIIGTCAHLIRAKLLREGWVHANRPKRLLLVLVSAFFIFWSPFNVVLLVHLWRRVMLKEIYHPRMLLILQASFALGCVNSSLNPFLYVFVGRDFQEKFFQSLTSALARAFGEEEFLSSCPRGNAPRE
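PathHunter enzyme-fragment complementation, CHO-K1 GPR32 stable line; 2,500 cells/well, overnight attach; cpd 90 min 37 °C 5% CO2; detection reagent 1 h RT; chemiluminescence. DMSO = EC0.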
HTT-AS act = HTT-AS promoter activation | HEK293 HTT-AS promoter firefly luciferase reporter, 24 h; response scale: percent change from vehicle, -100% = no light | Potency, µM (highest dose often 57.5 µM), usual class: activators | 48,000 compounds, 0.24% hits | AID 1508624; note: nearly all actives have a fitted effect of over 55% in size
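HEK293 luciferase promoter-reporter cells (2,500/well) plated 24 h, then compounds added at up to 57.5 uM final for 24 h at 37 °C. Firefly luminescence by Dual-Glo, normalized to vehicle (0%) and zero RLU (-100%).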
HTT promoter inh = inhibitors of huntingtin promoter activity; HEK293 HTT promoter firefly luciferase reporter, 24 h; Potency, µM (titrated, usually from 57.5 µM), hits mostly inhibitors; 48,000 compounds, 0.93% hits; note: nearly all actives have a fitted effect of over 50% in size
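HEK293 cells carrying firefly luciferase reporters were seeded at 2,500 per well in Opti-MEM and cultured for 24 h. They were then treated with compounds at up to 57.5 uM final for 24 h at 37 degrees C before Dual-Glo luminescence readout.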
GALC G270D up = enhancers of human galactocerebrosidase G270D mutant activity in cells | 145M-Twi-hGALC-G270D cells (Twitcher mouse brain line with human GALC G270D), HMU-beta-Gal fluorescence, 48 h | Potency, µM (titrated, usually from 57.5 µM), hits mostly activators | 45,000 compounds, 0.1% hits; note: nearly all actives have a fitted effect of over 65% in size
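Fluorogenic HMU-b-Gal hydrolysis (0.1 mM final, pH 5.2 citrate-phosphate with 1 mg/mL sodium taurocholate; carbonate stop buffer) measures mutant GALC activity after compound treatment of live 145M-Twi Twitcher brain cells stably carrying human GALC-G270D, with wild-type GALC line alongside; activation sought.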
FH mod = Identification of activators of human fumarate hydratase by quantitative high-throughput screening; Fumarate hydratase, mitochondrial (Homo sapiens), P07954; FH coupled MDH/diaphorase resazurin fluorescence, 15 min; Potency, µM (doses to about 79.9 µM), actives largely listed as inhibitors; 54,000 compounds, 0.22% hits; note: the screen sought activators but most active calls are inhibition curves; nearly all actives have a fitted effect of over 45% in size
B2AR arrestin ag = agonists recruiting beta-arrestin to human beta2-adrenergic receptor | AID 1347077 | HTLA Tango cells, beta-arrestin recruitment, luciferase luminescence, 18 h | 44,000 tested, under 10 active | P07550 | Potency, µM (titrated, usually from 46.1 µM), most hits filed as activators
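Tango cells expressing recombinant beta2-AR and beta-arrestin were treated with compounds (up to 46 microM titration) in DMEM with 1% FBS for 18 hr at 37 degrees C. Beta-arrestin recruitment drove tTA-dependent luciferase, read by luminescence; curves were fitted and classed.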
Numbers stand for hits; – = inactive; ? = inconclusive; · = no result given; ! = repeats disagree; [ ] = another dose, or the depositor's remark. A selection: hits, their analogues and other compounds. The true share with any hit is near 3.7%. Unless noted, calls come from the whole dose curve; as a rule, active = well fitted curve in the direction sought with a large enough effect; inconclusive = small, poorly fitted or top-dose-only effect, or another doubt; inactive = no such curve, though single readings can be large; an effect the other way counts as inactive or inconclusive.

SMILES	DRV1 agonist	HTT-AS act	HTT promoter inh	GALC G270D up	FH mod	B2AR arrestin ag
COc1ccc(C(=O)NCC(c2cccs2)S(=O)(=O)c2cccs2)cc1 (stereo unspecified)	83	–	–	–	–	–
CCCc1[nH]nc2c1C(c1cc(Cl)cc(Cl)c1O)C(C#N)=C(N)O2 (stereo unspecified)	·	·	·	·	–	·
COc1cc(OC)cc(C(=O)NCC(c2cccs2)S(=O)(=O)c2ccc(F)c(C)c2)c1 (stereo unspecified)	–	–	–	–	–	–
O=C(CSc1nnc2[nH]c(=O)cc(-c3ccccc3)n12)Nc1ccccc1C(F)(F)F	–	11µM	–	–	–	–
O=C(C1CCC(CNS(=O)(=O)c2ccc(Br)s2)CC1)N1CCN(c2ccccc2)CC1 (stereo unspecified)	–	–	–	–	–	–
COc1ccc(-c2nnc(SCC(=O)Nc3cccc(C)c3)s2)cc1	–	–	–	–	–	–
COc1cc(C2c3c(-c4cc(C)ccc4O)n[nH]c3C(=O)N2CCCO)ccc1OCCC(C)C (stereo unspecified)	102	–	?	–	–	–
Cc1ccc(-n2ncc3c(N4CCN(Cc5ccccc5)CC4)ncnc32)cc1C	75	–	?	–	–	–
Cn1c(=O)n(C)c2cc(N3CCOCC3)c(NS(=O)(=O)c3cccc(C#N)c3)cc21	–	–	–	–	16µM	–
O=C(C1CCC(CNS(=O)(=O)c2cccs2)CC1)N1CCN(c2ccc(Cl)cc2)CC1 (stereo unspecified)	–	–	3.98µM	–	–	?
Cc1ccc(C)c(Nc2nc3nonc3nc2Nc2cccc(C)c2C)c1	–	–	?	–	?	?
O=c1cc2nc(-c3cccs3)nc(SCCOc3ccc(Cl)cc3)n2[nH]1	–	–	–	–	–	–
Cc1ccc(NC(=O)CC(C)S(=O)(=O)c2ccc3c(c2)NC(=O)CO3)c(C)c1 (stereo unspecified)	74	–	–	–	–	–
CCOc1ccc(S(=O)(=O)NCCc2csc(-c3ccc(Cl)cc3)n2)cc1	69.2	–	?	–	?	–
CCN(CC)c1ccc2c(O)c(C=Nc3ccc(CC(=O)O)c(-c4c5c(nc6ccccc46)CCC(C(=O)NN)C5)c3)c(=O)oc2c1 (stereo unspecified)	·	·	·	·	–	·
C=CCc1ccccc1OCCSc1nc(-c2ccc(C(C)(C)C)cc2)nc2cc(=O)[nH]n12	–	·	·	·	·	–
COc1cc(N)c(Cl)cc1C(=O)OCCN1CCCCC1	–	·	·	·	–	·
COc1ccc(CN2CCc3c(c(=O)n4ncc(C(=O)N5CCN(c6ccccc6OC)CC5)c4n3C)C2)cc1	–	–	1.8µM	–	–	–
C=C(CC)C(=O)c1ccc(OCC(=O)O)c(Cl)c1Cl	90	–	?	–	–	·
COc1cccc(CNCCSc2nnnn2C)c1OCc1ccc(Cl)cc1	116	–	–	–	–	–
COc1ccc(-c2nc(CNS(=O)(=O)c3ccc(F)cc3)cs2)cc1	–	–	?	–	–	–
Cc1ccc(NC(=O)CCS(=O)(=O)c2ccc(Br)s2)c(Br)c1	71	–	–	–	–	–
COc1ccc(N2CCN(C(=O)c3ccc4nc(N5CCC(C)CC5)sc4c3)CC2)cc1	–	–	2.2µM	–	–	–
OC[C@@]1(O)CO[C@@H](OC[C@H]2O[C@@H](Oc3ccccc3)[C@H](O)[C@@H](O)[C@@H]2O)[C@@H]1O	·	·	·	·	–	·
CSc1ccc(CCNC(=O)c2cc3n(n2)CCCN(Cc2ccc(C)cc2)C3=O)cc1	–	–	?	–	–	–
SMILES	DRV1 agonist	HTT-AS act	HTT promoter inh	GALC G270D up	FH mod	B2AR arrestin ag
CCN1CCC(N(Cc2ccc3c(c2)OCO3)C(=O)Nc2ccc(Br)c(C)c2)CC1	80	–	–	–	–	–
COc1ccc2sc(N(Cc3cccnc3)C(=O)c3ccc4c(c3)OCCO4)nc2c1	–	–	11µM	–	–	–
CC(=O)OC1C(CO)OC(O[C@H]2[C@H](OC(=O)[C@]34CCC(C)(C)C[C@H]3C3=CCC5[C@@]6(C)CC[C@H](O[C@@H]7O[C@H](C(=O)O)[C@@H](O)[C@H](O[C@@H]8OC[C@@H](O)[C@H](O)[C@H]8O)[C@H]7O[C@@H]7O[C@H](CO)[C@H](O)[C@H](O)[C@H]7O)[C@@](C)(C=O)C6CC[C@@]5(C)[C@]3(C)C[C@H]4O)O[C@H](C)[C@H](OC3OC(C)C(OC4OCC(O)C(O)C4O)C(O)C3O)[C@@H]2O)C(O)C1O (stereo partly specified)	·	·	·	·	–[13.5 µM]	·
Cc1cc(NC(=O)CCc2nc3cccnc3n2-c2ccccc2)ccc1Br	66	–	?	–	–	–
CCn1c2c(c(=O)n3ncc(C(=O)Nc4cc(Cl)ccc4OC)c13)CN(Cc1ccc(OC)cc1)CC2	–	–	–	–	?	–
CC1(C)CCCC2(C)C=C(C(=O)O)C(O)CC12 (stereo unspecified)	·	·	·	·	–	·
CC(C)(O)c1ccc2c(c1)C(=O)C[C@H]1[C@](C)(C(=O)O)CCC[C@]21C	·	·	·	·	–	·
COc1ccc(C2=C(C)C(=O)N(Cc3ccc(C(=O)Nc4ccc(F)cc4C)cc3)S2(=O)=O)cc1	–	–	10µM	–	–	–
Cc1cccc2nc(-c3cccnc3)c(Nc3ccc(C(C)C)cc3)n12	61	–	?	–	–	–
COc1ccc(C2=C(C)C(=O)N(Cc3ccc(C(=O)Nc4cccc(F)c4)cc3)S2(=O)=O)cc1	–	–	?	–	–	–
O=C(Nc1ccc(Oc2ccccc2)cc1)c1ccc(F)c(S(=O)(=O)N2CCN(c3ccccc3F)CC2)c1	–	–	2µM	–	–	–
Cc1ccc(Nc2c(-c3ccc(N(C)C)cc3)nc3ccccn23)cc1	–	2µM	–	–	?	–
CNCc1ccc(C)c(NC(=O)c2ccc(Nc3nc(-c4ccccc4)c4ccccc4n3)cc2)c1	·	·	·	·	–	·
CC(=O)Nc1nc2n(n1)C(c1ccc(F)cc1)C=C(c1ccc(Cl)cc1)N2 (stereo unspecified)	–	–	–	–	–	–
CC(C)C1CCC(CO)=CC1/C=C(\CO)C(=O)OCC1(O)CCC(C(C)C)C2C=C(C(=O)O)COC(=O)C21 (stereo unspecified)	·	·	·	·	–	·
CCOC(=O)C(CCc1ccccc1)NC(C)C(=O)N1C(=O)N(C)CC1C(=O)O (stereo unspecified)	·	·	·	·	–	·
O=C(O)C1(c2ccc(-c3ccc(Cl)c(Cl)c3)c(F)c2)CC1	·	·	·	·	–	·
